Here are results for 15 compounds from PubChem BioAssay (NCATS).

Assay [1] concerns the target Lysosomal acid glucosylceramidase (Homo sapiens) (UniProt P04062). The experiment in a line: Glucocerebrosidase-p2 (AID 348; in the data active = potency below about 10 µM; also: potency is read from the fitted curve at half-maximal effect). The note with it: purified GBA, blue fluorogenic substrate, 40 min. The procedure, abridged: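 Normal human glucocerebrosidase (0.2 nM) with blue fluorogenic substrate (80 uM final) in citrate/phosphate pH 5.9 with 10mM sodium taurocholate, 0.01% tween-20; 40 min RT, NaOH/glycine stop; fluorescence Ex 365/Em 440; AC50 from a titration from 0.6 nM upwards.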

Assay [2] can be described thus: AP1 Signaling Pathway (AID 357).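 Also: ME-180 reporter cells stimulated with EGF at its EC50 level; % is scaled to controls: 0 for no effect and ±100 for the full control effect.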 Conditions: ME-180 AP-1-bla reporter, EGF-induced, beta-lactamase ratio, 5 h; at 7.69 µM (top of the series) unless noted. The essentials: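 First, ME-180 AP-1-bla cells were cultured overnight at 37 °C in low-serum Opti-MEM. Next, titrated compounds with EC50 EGF were incubated 5 hours. Finally, CCF4 was added for 2.5 hours and the 460/530 nm ratio recorded.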

In assay [3] the target is Cytochrome P450 1A2 (Homo sapiens) (UniProt P05177). Briefly: p450-cyp1a2 (AID 410; calls by dose curve; also: potency is read from the fitted curve at half-maximal effect;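 as to activity change, negative = inhibition: -100% = full effect of reference inhibitor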). Conditions: recombinant CYP1A2, luciferin-ME demethylation, luminescence; series mostly up to 11.4 µM. The procedure, abridged:
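Read-out is luminescence from luciferin produced by CYP1A2 demethylation of Luciferin-ME (100uM, at Km). Detection reagent stopped the 60 min NADPH-dependent reaction; signals were normalized to 57 uM furafylline.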

The nature of assay [4]: NFAT Signaling Pathway (AID 444).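 Also: carbachol stimulus at about its EC50 of 1 µM final; % is scaled to controls: 0 for no effect and ±100 for the full control effect.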 The note with it: Jurkat NFAT-bla M1, carbachol, beta-lactamase ratio, 5 h; at 7.69 µM (top of the series) unless noted. The essentials:
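Jurkat cells with NFAT-driven β-lactamase reporter and co-expressed M1 receptor, stimulated with carbachol (final 1 uM, ~EC50), compound titration, 5 h at 37 °C. CCF4 loaded 1 h at RT; 460/530 nm ratio gave %activity and AC50.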

The nature of assay [5]: Stat Signaling Pathway (AID 446).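 Also: ME-180 cervical cancer cells given 40 pM IL-6 alongside compound; SIE-controlled beta-lactamase reporter measured as 460/530 nm FRET emission ratio; % is scaled to controls: 0 for no effect and ±100 for the full control effect.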 The note with it: ME-180 (cervical carcinoma) SIE beta-lactamase reporter, IL-6 stimulated, 5 h; at 7.69 µM (top of the series) unless noted. The procedure, abridged: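 Emission at 460 and 530 nm (excitation 405 nm) reports SIE-controlled beta-lactamase in ME-180 cells. Cells received compound with 40 pM IL-6 for 5 hrs at 37 C; data scaled between 300 pM IL-6 and 125 nM JAK-inhibitor controls.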

Assay [6] concerns the target Glucocorticoid receptor (Homo sapiens) (UniProt P04150). The experiment in a line: GR-GFP Redistribution (AID 450;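 active = compounds whose dose series gives a full or clear partial fitted curve of increased nuclear translocation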; also: potency is read from the fitted curve at half-maximal effect). The note with it: U2OS GR-GFP nuclear translocation, laser cytometry, 2 h.
Assay [7] has the same target. The experiment in a line: GR-EFC Redistribution (AID 451; calls by dose curve; also: potency is read from the fitted curve at half-maximal effect). Conditions: CHO-K1 GR-EFC translocation, beta-gal luminescence, 2 h. The essentials: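 CHO-K1 cells expressing nuclear EA and GR-ED fragments of b-gal; compounds titrated up to 46 uM final, 2 h at 37 C. GR nuclear translocation read as complemented b-gal luminescence after 1 h RT detection.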
The target in assay [8] is Mitogen-activated protein kinase 10 (Mus musculus) (UniProt Q61831). The experiment in a line: JNK3 AlphaScreen Assay (AID 530).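 Also: kinase came from lysate of stimulated human HepG2 cells; signal reports phosphorylation of biotinylated GST-cJun 1-79 at Ser73 with 10 µM ATP; % is scaled to controls: 0 for no effect and ±100 for the full control effect.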 Conditions: JNK3 lysate, c-Jun phosphorylation; series mostly up to 11.4 µM. The procedure, abridged: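 HepG2 lysate (IL-1b/TNFa pre-activated) + biotin-GST-cJun 1-79 + anti-pSer73 cJun; cpd titration, 15 min RT; ATP 10 uM start; Tris pH 7.6, MgCl2, DTT, vanadate; beads in EDTA buffer; AlphaScreen.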
(In general: Bead proximity is the source of the signal in Alpha formats.)

The target in assay [9] is 3',5'-cyclic-AMP phosphodiesterase 4B (Homo sapiens) (UniProt Q07343). The experiment in a line: qHTS Assay for Inhibitors of PDE-IV (AID 607; active = well fitted activation curve with a large enough effect in the main read-out, with a control signal flat, not every such curve was filed as active; also: % of control where 0% means no effect). Conditions: HEK293 ACTOne CNG channel cells, membrane potential fluorescence; series mostly up to 22.9 µM. The essentials: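 The readout is membrane depolarisation from a cAMP-sensing CNG channel, detected with a potential dye at ex 535/em 590. Cells were HEK293-derived (endogenous PDE-IV) at 1000 cells/well, titrated up to 22.9 uM final.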

Unmarked numbers belong to inactive results. Records with an inconclusive call do not appear. Calls of active or inactive are those of the source. Unless noted, calls follow the shape of the dose curve; as a rule, active = well fitted curve in either direction with a large enough effect (not every such curve was filed as active); inconclusive = small, poorly fitted or top-dose-only effect, or another doubt; inactive = flat fitted curve, though single readings scatter.

Chain of 3',5'-cyclic-AMP phosphodiesterase 4B (Homo sapiens) (Q07343 whole entry, looked up): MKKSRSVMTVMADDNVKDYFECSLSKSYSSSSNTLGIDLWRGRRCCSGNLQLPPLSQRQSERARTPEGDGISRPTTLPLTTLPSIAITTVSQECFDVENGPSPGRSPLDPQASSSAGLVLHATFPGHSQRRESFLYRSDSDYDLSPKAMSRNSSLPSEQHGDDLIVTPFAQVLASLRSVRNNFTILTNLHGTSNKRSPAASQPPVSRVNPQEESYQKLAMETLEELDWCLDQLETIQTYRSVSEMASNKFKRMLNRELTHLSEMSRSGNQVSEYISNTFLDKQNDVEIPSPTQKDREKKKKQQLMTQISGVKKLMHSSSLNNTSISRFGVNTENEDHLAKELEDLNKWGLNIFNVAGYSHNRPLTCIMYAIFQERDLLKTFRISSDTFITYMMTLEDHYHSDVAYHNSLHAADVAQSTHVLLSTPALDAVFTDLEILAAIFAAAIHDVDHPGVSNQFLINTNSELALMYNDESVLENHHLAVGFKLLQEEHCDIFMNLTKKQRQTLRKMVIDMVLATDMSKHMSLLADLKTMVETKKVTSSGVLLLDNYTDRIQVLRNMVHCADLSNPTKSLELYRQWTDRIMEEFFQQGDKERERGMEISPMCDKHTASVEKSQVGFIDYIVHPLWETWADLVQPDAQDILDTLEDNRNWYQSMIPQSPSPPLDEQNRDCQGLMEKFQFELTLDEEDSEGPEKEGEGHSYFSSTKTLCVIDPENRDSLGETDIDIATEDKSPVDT
Chain of Lysosomal acid glucosylceramidase (Homo sapiens) (P04062 whole entry, looked up): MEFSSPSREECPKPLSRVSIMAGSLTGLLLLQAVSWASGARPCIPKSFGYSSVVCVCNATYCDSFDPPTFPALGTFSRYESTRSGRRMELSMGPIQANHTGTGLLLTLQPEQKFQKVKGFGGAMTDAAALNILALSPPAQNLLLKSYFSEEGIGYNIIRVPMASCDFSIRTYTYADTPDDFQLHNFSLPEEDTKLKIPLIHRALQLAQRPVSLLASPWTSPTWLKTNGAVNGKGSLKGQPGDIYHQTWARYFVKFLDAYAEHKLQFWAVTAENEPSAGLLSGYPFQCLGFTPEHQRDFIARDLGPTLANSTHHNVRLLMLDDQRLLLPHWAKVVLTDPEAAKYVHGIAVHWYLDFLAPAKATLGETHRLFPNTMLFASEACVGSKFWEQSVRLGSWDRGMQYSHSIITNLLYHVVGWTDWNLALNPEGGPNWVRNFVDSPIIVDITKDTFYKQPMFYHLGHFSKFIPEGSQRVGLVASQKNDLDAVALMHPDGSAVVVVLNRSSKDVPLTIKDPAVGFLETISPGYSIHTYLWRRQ
Chain of Glucocorticoid receptor (Homo sapiens) (P04150 whole entry, looked up, the tested form may be a part): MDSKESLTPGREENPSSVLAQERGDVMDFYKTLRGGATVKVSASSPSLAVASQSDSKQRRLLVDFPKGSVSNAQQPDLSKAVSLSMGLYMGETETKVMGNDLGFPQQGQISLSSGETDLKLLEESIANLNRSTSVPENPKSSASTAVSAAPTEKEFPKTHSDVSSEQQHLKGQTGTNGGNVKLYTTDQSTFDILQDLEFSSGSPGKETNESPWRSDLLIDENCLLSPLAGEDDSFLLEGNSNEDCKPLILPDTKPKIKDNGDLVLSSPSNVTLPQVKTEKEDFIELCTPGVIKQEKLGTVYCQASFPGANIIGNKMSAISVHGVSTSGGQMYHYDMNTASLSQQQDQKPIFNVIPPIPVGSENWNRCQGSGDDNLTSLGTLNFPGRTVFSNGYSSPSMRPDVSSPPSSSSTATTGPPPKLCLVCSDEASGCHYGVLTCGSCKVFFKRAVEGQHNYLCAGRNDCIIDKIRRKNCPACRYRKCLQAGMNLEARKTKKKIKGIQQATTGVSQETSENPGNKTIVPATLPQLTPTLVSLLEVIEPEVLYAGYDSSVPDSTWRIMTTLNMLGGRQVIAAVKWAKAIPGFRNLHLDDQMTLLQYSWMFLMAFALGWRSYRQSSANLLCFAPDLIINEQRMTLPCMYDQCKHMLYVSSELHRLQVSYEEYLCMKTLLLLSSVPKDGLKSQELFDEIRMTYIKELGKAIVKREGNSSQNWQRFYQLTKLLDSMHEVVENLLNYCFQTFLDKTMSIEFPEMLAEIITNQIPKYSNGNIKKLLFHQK
Chain of Cytochrome P450 1A2 (Homo sapiens) (P05177 whole entry, looked up): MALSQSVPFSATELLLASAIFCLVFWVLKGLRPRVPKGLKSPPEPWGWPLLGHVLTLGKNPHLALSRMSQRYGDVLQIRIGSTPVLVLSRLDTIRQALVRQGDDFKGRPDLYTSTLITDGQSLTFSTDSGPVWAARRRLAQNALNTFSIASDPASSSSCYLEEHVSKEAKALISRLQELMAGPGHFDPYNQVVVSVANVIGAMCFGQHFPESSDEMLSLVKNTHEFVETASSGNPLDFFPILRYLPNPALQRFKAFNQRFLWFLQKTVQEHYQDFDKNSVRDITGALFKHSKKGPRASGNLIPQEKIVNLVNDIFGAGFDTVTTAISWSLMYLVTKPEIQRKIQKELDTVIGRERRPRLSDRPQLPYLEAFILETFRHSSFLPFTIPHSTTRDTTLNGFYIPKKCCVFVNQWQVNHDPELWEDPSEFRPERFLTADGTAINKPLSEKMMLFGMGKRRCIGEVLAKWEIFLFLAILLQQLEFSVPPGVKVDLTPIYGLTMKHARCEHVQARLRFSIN

Consider `NC(N)=NC(N)=Nc1c(F)c(F)c(F)c(F)c1F`, for which the Potency in [1] was > 11.4 µM; in assay [6], > 46 µM; in [7], > 9.22 µM. Further, the activity change, negative = inhibition in [2] is 8.28%; in assay [3], 10.9% [at 2.29 µM]; in [4], -23.3%. Further, the activity, negative = inhibition in assay [5] is 3%. Besides, the Potency entry in assay [8] and in assay [9] was “inactive” each time.

`Cc1ncc(CSC(=N)N)n1Cc1ccccc1`: the Potency in [1] was > 11.4 µM; in [6] it was > 46 µM; in assay [7], > 9.22 µM. Further, the activity change, negative = inhibition in [2] is 6.64%; in assay [4], -15.5%. In addition, the Potency result in assay [3], in [8] and in [9] was “inactive” in each case. Also, the activity, negative = inhibition in assay [5] was 4.51%.

As for `O=C(O)c1ccc(C(=O)Nc2cccc3ccccc23)c(C(=O)O)c1`, the Potency in [1] is > 11.4 µM; in assay [6] it was > 46 µM; in assay [7], > 9.22 µM. The activity change, negative = inhibition in [2] was 4.87%; in [3] it was -6.2% [at 2.29 µM]; in assay [4], 5.96%. The activity, negative = inhibition in assay [5] was 0.708%. In addition, the Potency result in [8] and in assay [9] was “inactive” each time.

`CN(CC(=O)O)CC(=O)O`: the Potency was > 11.4 µM in [1], > 46 µM in assay [6] and > 9.22 µM in assay [7]. The figures for the activity change, negative = inhibition in assay [2], in assay [3] and in assay [4] were -6.97%, -5.9% [at 2.29 µM] and 11.1%, respectively. In assay [5], the activity, negative = inhibition was 2.4%. In addition, the Potency entry in assay [8] and in [9] was “inactive” throughout.

Take `COc1ccc2nccc(SCC(=O)O)c2c1`: the Potency is > 11.4 µM in assay [1], 3.98 µM (active) in [3], > 46 µM in [6] and > 9.22 µM in assay [7]. The activity change, negative = inhibition was 7.58% in assay [2] and 6.79% in [4]. Further, the activity, negative = inhibition in assay [5] is -2.7%. Besides, the Potency result in assay [8] and in assay [9] was “inactive” each time.

In the case of `Cc1cc(Cc2c(C)c(C)c(Cc3cc(C)cc(C(C)(C)C)c3O)c(C)c2C)c(O)c(C(C)(C)C)c1`, the values for the Potency in [1], in [6] and in assay [7] were > 11.4 µM, > 46 µM and > 9.22 µM, respectively. The activity change, negative = inhibition in assay [2] was -8.57%; in [3] it was 5% [at 2.29 µM]; in assay [4] it was 14.4%. Further, the activity, negative = inhibition in [5] was 6.62%. Moreover, the Potency entry in [8] and in assay [9] was “inactive” throughout.

Turning to `NNC(=O)[C@@H](O)[C@H](O)[C@H](O)CO`, the values for the Potency in assay [1], in assay [6] and in [7] were > 11.4 µM, > 46 µM and > 9.22 µM, respectively. Moreover, the activity change, negative = inhibition is 2.85% in assay [2] and 10.5% in assay [4]. The Potency result in [3], in assay [8] and in assay [9] was “inactive” throughout. Further, the activity, negative = inhibition in [5] was 2.62%.

With `c1ccc(CSc2nnc3c4ccccc4c4ccccc4c3n2)cc1`, the Potency was > 11.4 µM in assay [1], 0.2 µM (active) in assay [3], > 46 µM in assay [6] and > 9.22 µM in assay [7]. Moreover, the values for the activity change, negative = inhibition in assay [2] and in assay [4] were 6.19% and -12.6%, respectively. The activity, negative = inhibition in assay [5] was 1.88%. The Potency result in assay [8] and in [9] was “inactive” in each case.

Consider `Fc1cccc(CSc2ncnc3c2ncn3[C@H]2CCCS2)c1`, for which the Potency in [1] was > 11.4 µM; in [3], 0.501 µM (active); in assay [6], > 46 µM; in assay [7], > 9.22 µM. Further, the activity change, negative = inhibition is -5.08% in assay [2] and -2.58% in assay [4]. In addition, the activity, negative = inhibition in assay [5] was 3.04%. The Potency result in assay [8] and in [9] was “inactive” in each case.

As to `Cc1ccccc1S(=O)(=O)O[C@@H]1NS(=O)(=O)c2ccccc21`, the Potency in assay [1] is > 11.4 µM; in assay [6] it was > 46 µM; in assay [7], > 9.22 µM. For the same compound, the activity change, negative = inhibition is 6.97% in assay [2], 13.5% [at 2.29 µM] in [3] and 10.8% in assay [4]. The activity, negative = inhibition in [5] is 0.825%. Besides, the Potency result in assay [8] and in assay [9] was “inactive” each time.

Consider `Oc1ccc(Cl)cc1C=Nc1cnc2ccccc2c1`, for which the values for the Potency in [1], in assay [6] and in assay [7] were > 11.4 µM, > 46 µM and > 9.22 µM, respectively. For the same compound, the activity change, negative = inhibition was 3.1% in [2], -13.2% [at 2.29 µM] in assay [3] and 10.1% in assay [4]. Also, the activity, negative = inhibition in [5] was -10.7%. In addition, the Potency result in assay [8] and in [9] was “inactive” throughout.

With `O=C(C[N+]1(c2ccccc2)CCOCC1)c1ccccc1`, the Potency was > 11.4 µM in assay [1], 3.98 µM (active) in assay [3], > 46 µM in [6] and > 9.22 µM in assay [7]. Also, the activity change, negative = inhibition in [2] is -5.21%; in assay [4], 11.5%. Further, in assay [5], the activity, negative = inhibition was -5.59%. For the same compound, the Potency result in assay [8] and in assay [9] was “inactive” in each case.

As to `CC(C)(N)C(=O)N[C@@H]1C(=O)N2[C@@H]1SC(C)(C)[C@H]2C(=O)O`, the Potency is > 11.4 µM in [1], > 46 µM in [6] and > 9.22 µM in assay [7]. Besides, the activity change, negative = inhibition is -6.43% in assay [2], 4.4% [at 2.29 µM] in assay [3] and -0.727% in assay [4]. Moreover, the activity, negative = inhibition in assay [5] is -0.982%. The Potency entry in assay [8] and in assay [9] was “inactive” each time.

`O=C1CN2CCN(CC2)CC(=O)Nc2ccc(cc2)S(=O)(=O)c2ccc(cc2)NC(=O)CN2CCN(CC2)CC(=O)Nc2ccc(cc2)S(=O)(=O)c2ccc(cc2)N1`: the Potency in assay [1] was > 11.4 µM; in assay [6] it was > 46 µM; in [7], > 9.22 µM. The results for the activity change, negative = inhibition in assay [2] and in assay [4] were 5.33% and 5.58%, respectively. The Potency entry in assay [3], in assay [8] and in [9] was “inactive” each time. Besides, the activity, negative = inhibition in assay [5] was 12.3%.

`O=[N+]([O-])/C=C\c1cc2ccccc2[nH]1`: the Potency in [1] is > 11.4 µM; in [3] it was 1.26 µM (active); in [6], > 46 µM; in assay [7], > 9.22 µM. For the same compound, the activity change, negative = inhibition was -11.8% in [2] and 12.4% in [4]. Moreover, the activity, negative = inhibition in assay [5] was 23.3%. The Potency entry in assay [8] and in [9] was “inactive” throughout.
